Test results reported in ChEMBL document CHEMBL1961873, “Compounds: GSK PKIS; Assays: Nanosyn kinase panel” (2012).

Experiments:
[1] = molecular target: Serine/threonine-protein kinase MARK2 (Homo sapiens) (UniProt Q7KZI7); details: at 1 µM
[2] = molecular target: PAS domain-containing serine/threonine-protein kinase (Homo sapiens) (UniProt Q96RG2); details: at 0.1 µM
[3] = molecular target: PAS domain-containing serine/threonine-protein kinase (Homo sapiens) (UniProt Q96RG2); details: at 1 µM
[4] = molecular target: Phosphorylase b kinase gamma catalytic chain, skeletal muscle/heart isoform (Homo sapiens) (UniProt Q16816); details: at 0.1 µM
[5] = molecular target: Phosphorylase b kinase gamma catalytic chain, skeletal muscle/heart isoform (Homo sapiens) (UniProt Q16816); details: at 1 µM
[6] = molecular target: T1, Phosphorylase b kinase gamma catalytic chain, liver/testis isoform (Homo sapiens) (UniProt P15735); details: at 0.1 µM
T1 sequence (whole entry): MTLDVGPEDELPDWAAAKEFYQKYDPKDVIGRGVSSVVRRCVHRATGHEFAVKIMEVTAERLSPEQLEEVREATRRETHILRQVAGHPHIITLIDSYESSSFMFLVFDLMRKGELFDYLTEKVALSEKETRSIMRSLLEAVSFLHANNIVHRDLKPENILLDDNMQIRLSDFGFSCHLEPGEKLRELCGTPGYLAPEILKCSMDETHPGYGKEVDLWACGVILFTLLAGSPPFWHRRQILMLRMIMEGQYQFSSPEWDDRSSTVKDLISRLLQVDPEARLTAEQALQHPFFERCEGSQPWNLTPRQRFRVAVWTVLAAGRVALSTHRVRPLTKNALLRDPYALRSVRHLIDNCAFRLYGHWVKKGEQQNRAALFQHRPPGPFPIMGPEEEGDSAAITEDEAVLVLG

[7] = molecular target: T1, Phosphorylase b kinase gamma catalytic chain, liver/testis isoform (Homo sapiens); details: at 1 µM
[8] = molecular target: Serine/threonine-protein kinase pim-1 (Homo sapiens) (UniProt P11309); details: at 0.1 µM
[9] = molecular target: Serine/threonine-protein kinase pim-1 (Homo sapiens) (UniProt P11309); details: at 1 µM
[10] = molecular target: Serine/threonine-protein kinase pim-2 (Homo sapiens) (UniProt Q9P1W9); details: at 0.1 µM
[11] = molecular target: Serine/threonine-protein kinase pim-2 (Homo sapiens) (UniProt Q9P1W9); details: at 1 µM
[12] = molecular target: Serine/threonine-protein kinase pim-3 (Homo sapiens) (UniProt Q86V86); details: at 0.1 µM
[13] = molecular target: Serine/threonine-protein kinase pim-3 (Homo sapiens) (UniProt Q86V86); details: at 1 µM
[14] = molecular target: T2, MAP kinase-activated protein kinase 5 (Homo sapiens) (UniProt Q8IW41); details: at 0.1 µM
T2 sequence (whole entry): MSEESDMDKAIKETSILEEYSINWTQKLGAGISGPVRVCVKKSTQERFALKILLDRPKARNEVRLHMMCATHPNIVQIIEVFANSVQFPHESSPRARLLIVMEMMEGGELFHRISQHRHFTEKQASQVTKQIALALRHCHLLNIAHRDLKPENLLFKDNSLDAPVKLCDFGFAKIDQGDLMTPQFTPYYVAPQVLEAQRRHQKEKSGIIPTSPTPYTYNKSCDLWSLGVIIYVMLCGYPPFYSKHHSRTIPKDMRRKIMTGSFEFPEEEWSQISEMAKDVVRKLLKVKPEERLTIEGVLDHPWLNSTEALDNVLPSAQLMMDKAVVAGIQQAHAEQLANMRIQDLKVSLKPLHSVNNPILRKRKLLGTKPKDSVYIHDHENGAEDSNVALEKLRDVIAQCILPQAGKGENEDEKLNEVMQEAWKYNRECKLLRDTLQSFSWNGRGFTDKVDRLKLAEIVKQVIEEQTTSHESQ

[15] = molecular target: T2, MAP kinase-activated protein kinase 5 (Homo sapiens); details: at 1 µM
[16] = molecular target: Serine/threonine-protein kinase SIK1 (Homo sapiens) (UniProt P57059); details: at 0.1 µM
[17] = molecular target: Serine/threonine-protein kinase SIK1 (Homo sapiens) (UniProt P57059); details: at 1 µM
[18] = molecular target: Serine/threonine-protein kinase SIK2 (Homo sapiens) (UniProt Q9H0K1); details: at 0.1 µM
[19] = molecular target: Serine/threonine-protein kinase SIK2 (Homo sapiens) (UniProt Q9H0K1); details: at 1 µM
[20] = molecular target: T3, Serine/threonine-protein kinase TBK1 (Homo sapiens) (UniProt Q9UHD2); details: at 0.1 µM;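 also: values are the mean TBK1 inhibition, taken from the GSK PKIS screening data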
T3 sequence (whole entry): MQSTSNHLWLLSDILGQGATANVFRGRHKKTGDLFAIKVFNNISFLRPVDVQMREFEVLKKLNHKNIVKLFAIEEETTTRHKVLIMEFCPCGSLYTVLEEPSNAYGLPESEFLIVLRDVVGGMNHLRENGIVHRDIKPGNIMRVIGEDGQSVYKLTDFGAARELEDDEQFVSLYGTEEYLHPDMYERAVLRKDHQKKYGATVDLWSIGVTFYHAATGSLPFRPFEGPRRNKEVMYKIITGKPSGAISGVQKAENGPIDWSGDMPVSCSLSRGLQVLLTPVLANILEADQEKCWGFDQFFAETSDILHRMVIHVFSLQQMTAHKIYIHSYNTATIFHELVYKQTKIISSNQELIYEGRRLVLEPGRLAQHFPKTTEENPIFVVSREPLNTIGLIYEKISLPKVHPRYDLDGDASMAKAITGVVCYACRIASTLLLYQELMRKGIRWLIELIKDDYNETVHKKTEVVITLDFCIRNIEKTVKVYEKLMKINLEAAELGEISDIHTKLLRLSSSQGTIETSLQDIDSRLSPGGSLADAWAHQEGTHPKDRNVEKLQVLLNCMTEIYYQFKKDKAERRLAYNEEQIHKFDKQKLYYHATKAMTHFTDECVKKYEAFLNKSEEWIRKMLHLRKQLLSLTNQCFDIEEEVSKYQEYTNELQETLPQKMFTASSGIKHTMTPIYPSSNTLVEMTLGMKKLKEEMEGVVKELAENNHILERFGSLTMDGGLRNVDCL

Sequence of Serine/threonine-protein kinase pim-2 (Homo sapiens) (Q9P1W9 whole entry, looked up): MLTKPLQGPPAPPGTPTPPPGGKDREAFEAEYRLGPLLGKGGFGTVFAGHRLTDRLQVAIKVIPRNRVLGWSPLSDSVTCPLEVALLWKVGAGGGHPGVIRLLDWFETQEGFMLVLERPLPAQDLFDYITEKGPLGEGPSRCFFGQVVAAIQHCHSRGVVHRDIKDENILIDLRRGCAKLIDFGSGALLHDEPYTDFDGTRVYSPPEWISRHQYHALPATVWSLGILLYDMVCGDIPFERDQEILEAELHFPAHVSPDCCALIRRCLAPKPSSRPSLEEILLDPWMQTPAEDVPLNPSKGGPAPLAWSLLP
Sequence of Serine/threonine-protein kinase SIK2 (Homo sapiens) (Q9H0K1 whole entry, looked up): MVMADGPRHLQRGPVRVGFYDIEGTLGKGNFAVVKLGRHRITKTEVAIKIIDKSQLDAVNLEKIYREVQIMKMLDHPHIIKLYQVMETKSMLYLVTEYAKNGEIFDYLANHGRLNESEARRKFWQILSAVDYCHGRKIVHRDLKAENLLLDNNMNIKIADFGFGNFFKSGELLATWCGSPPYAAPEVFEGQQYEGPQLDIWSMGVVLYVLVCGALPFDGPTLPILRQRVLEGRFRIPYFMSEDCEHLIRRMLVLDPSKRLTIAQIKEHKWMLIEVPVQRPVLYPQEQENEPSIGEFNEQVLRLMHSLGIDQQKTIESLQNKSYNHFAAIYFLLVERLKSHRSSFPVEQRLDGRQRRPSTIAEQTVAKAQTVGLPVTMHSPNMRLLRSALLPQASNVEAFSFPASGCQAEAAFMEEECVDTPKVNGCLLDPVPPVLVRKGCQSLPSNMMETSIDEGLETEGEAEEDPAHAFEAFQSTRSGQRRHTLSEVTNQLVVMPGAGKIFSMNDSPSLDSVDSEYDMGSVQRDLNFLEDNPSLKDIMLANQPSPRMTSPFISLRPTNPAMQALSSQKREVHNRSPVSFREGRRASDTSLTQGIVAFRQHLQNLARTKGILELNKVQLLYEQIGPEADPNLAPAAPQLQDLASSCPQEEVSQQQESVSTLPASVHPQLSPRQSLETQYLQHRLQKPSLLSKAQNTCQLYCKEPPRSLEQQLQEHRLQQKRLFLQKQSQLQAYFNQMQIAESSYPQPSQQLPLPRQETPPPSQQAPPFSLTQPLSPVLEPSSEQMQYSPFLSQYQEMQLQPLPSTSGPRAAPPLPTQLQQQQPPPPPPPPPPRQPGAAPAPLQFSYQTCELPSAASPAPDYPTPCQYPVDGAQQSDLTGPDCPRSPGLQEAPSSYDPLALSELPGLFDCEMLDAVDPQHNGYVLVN
Sequence of PAS domain-containing serine/threonine-protein kinase (Homo sapiens) (Q96RG2 whole entry, the tested form may be a part, canonical isoform): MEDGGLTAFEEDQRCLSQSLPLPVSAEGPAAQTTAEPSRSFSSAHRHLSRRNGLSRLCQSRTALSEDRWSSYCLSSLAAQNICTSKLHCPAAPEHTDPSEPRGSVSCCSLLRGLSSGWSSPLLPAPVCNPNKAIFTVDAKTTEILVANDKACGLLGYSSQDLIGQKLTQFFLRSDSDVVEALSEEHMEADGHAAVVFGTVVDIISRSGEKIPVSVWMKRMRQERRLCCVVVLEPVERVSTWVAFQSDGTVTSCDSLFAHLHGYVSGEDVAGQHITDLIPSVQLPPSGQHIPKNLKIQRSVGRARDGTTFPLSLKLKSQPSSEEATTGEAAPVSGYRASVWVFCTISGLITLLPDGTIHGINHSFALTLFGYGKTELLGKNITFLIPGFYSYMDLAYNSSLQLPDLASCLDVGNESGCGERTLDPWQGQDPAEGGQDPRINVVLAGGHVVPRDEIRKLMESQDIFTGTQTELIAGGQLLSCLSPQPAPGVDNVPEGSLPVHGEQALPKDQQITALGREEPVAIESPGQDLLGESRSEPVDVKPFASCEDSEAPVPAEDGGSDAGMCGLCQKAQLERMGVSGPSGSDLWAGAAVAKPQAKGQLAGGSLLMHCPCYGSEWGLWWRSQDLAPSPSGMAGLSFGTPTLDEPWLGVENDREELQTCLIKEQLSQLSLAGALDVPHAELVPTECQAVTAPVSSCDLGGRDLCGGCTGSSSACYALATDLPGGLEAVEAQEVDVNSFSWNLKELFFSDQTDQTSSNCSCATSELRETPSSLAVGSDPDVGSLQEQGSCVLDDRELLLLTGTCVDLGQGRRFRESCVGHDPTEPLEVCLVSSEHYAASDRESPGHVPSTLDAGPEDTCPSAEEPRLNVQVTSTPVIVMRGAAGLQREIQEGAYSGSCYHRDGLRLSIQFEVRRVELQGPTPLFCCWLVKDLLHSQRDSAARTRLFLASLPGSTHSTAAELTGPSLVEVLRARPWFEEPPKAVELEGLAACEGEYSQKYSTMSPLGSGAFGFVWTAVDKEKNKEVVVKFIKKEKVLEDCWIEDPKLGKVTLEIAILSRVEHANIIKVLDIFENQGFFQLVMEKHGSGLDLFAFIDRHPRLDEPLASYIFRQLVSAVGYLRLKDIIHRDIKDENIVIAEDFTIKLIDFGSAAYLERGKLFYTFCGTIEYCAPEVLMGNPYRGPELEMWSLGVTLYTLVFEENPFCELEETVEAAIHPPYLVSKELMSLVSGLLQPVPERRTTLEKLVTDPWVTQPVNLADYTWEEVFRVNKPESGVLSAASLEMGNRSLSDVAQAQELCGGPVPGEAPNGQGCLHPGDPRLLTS
Sequence of Phosphorylase b kinase gamma catalytic chain, skeletal muscle/heart isoform (Homo sapiens) (Q16816 whole entry, looked up, canonical isoform): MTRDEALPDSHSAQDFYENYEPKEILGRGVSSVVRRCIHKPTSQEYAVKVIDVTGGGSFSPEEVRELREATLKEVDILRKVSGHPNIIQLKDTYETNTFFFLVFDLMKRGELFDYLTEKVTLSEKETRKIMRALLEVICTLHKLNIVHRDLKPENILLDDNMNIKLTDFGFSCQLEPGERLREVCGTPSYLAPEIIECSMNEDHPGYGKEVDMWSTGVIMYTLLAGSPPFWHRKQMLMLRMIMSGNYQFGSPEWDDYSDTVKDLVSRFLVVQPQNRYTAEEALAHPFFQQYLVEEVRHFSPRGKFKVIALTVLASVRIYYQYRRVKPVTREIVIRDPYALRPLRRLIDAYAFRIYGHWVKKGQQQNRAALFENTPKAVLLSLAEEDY
Sequence of Serine/threonine-protein kinase SIK1 (Homo sapiens) (P57059 whole entry): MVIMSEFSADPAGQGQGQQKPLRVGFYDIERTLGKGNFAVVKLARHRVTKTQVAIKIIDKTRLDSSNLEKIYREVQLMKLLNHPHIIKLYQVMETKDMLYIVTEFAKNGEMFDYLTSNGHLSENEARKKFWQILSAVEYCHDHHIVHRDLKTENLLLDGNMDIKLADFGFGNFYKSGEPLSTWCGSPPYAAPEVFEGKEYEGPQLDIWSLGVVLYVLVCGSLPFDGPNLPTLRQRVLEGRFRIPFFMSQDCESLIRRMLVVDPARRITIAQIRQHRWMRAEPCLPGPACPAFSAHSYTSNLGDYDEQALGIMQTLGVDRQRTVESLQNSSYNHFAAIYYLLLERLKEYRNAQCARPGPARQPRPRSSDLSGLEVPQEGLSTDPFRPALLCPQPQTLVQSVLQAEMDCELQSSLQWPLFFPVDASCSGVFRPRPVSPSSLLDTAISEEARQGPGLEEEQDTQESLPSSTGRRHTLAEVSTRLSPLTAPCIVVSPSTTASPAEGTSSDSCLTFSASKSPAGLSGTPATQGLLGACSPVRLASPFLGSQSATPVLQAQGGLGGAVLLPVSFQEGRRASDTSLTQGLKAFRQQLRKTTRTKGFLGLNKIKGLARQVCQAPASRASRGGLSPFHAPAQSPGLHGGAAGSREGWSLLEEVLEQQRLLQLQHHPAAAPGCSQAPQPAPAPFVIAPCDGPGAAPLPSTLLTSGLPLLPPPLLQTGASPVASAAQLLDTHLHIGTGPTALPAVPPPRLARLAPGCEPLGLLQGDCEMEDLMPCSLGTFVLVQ
Sequence of Serine/threonine-protein kinase MARK2 (Homo sapiens) (Q7KZI7 whole entry, the tested form may be a part): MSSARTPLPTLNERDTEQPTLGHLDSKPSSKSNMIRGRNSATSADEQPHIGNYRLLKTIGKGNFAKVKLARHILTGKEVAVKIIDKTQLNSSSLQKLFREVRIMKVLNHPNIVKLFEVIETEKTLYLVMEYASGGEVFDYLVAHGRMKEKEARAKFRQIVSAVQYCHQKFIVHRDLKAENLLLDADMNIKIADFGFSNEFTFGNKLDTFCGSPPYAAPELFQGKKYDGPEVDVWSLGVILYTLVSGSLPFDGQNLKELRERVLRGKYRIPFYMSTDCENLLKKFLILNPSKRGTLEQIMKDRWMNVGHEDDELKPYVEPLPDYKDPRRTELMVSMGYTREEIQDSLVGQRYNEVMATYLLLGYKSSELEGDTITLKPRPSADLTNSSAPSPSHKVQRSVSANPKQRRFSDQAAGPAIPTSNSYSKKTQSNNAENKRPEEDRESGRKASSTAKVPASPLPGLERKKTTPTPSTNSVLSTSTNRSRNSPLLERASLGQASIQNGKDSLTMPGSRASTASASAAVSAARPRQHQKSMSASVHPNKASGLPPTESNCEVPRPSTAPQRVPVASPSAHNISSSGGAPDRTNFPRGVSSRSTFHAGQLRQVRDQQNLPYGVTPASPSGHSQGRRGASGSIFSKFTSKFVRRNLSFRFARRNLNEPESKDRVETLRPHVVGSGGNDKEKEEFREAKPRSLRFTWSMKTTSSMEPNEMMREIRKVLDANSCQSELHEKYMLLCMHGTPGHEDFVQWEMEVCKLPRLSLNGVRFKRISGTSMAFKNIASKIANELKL

SMILES	inhibition [1] [%]	inhibition [2] [%]	inhibition [3] [%]	inhibition [4] [%]	inhibition [5] [%]	inhibition [6] [%]	inhibition [7] [%]	inhibition [8] [%]	inhibition [9] [%]	inhibition [10] [%]	inhibition [11] [%]	inhibition [12] [%]	inhibition [13] [%]	inhibition [14] [%]	inhibition [15] [%]	inhibition [16] [%]	inhibition [17] [%]	inhibition [18] [%]	inhibition [19] [%]	inhibition [20] [%]
COc1ccc(-c2nn3ncccc3c2-c2ccnc(Nc3ccc4c(c3)OCCO4)n2)cc1	-0.07	1.07	0.37	2.6	6.21	0.91	0.83	0.46	-0.36	0.54	1.11	0.26	2.15	0.05	-0.76	1.35	12.5	-0.55	6.1	-0.73
CNC(=O)c1cncc(/C=C/c2ccccc2Cl)c1	0.58	1.8	4.02	-1.06	2.44	1.88	5.64	0.54	0.89	0.13	0.04	3.4	5.1	0.27	1.73	2.02	25.6	2.24	8.3	0.45
O=S(=O)(CCNCc1ccc(-c2ccc3ncnc(Nc4ccc(OCc5cccc(F)c5)c(Cl)c4)c3c2)o1)c1ccccc1	-0.14	-0.06	0.32	5.41	9.29	7.91	7.71	-0.13	1.9	0.44	0.58	-0.16	1.33	2.07	2.09	3.17	9.64	2.1	6.58	4.82
Cc1ccc(O)cc1Nc1ccnc2cc(-c3ccccn3)ccc12	4.34	0.71	-0.05	2.23	9.36	5.58	2.55	0.67	3.79	0.49	1.15	-0.3	-0.17	1.2	0.39	14.9	48.6	6.77	23.9	2.89
COC(=O)Nc1nc2ccc(Oc3ccc(NC(=O)Nc4cccc(Cl)c4)cc3)cc2[nH]1	0.42	1.55	0.95	1.88	4.58	1.21	1.57	-0.68	-1.08	-0.32	-1.04	-0.85	-1.87	0.18	-0.5	1.1	4.14	0.4	1.86	1.34
COc1cccc(-c2c[nH]c3c(N/N=C/c4ccncc4)ncnc23)c1	5.48	0.94	-0.58	3.01	12.1	3.45	1.52	1.65	5.38	-0.12	1.1	0.71	2.78	0.16	-1.66	10.7	48.9	28.6	67.4	3.26
COC(=O)c1sc(-n2cnc3cc(OC)c(OC)cc32)cc1OCc1ccccc1C(F)(F)F	2.26	-1.52	-2.77	4.45	5.4	4.03	0.9	0.49	1	0.49	-0.34	-1.72	-2.84	2.02	-0.15	6.13	24.6	5.85	15.2	3.44
Fc1ccc(-c2nn3ccccc3c2-c2ccncc2)cc1	0.53	-0.17	-0.32	2.42	2.09	0.28	-0.7	-0.39	0.04	-0.3	-0.05	-0.94	-1.43	0.01	-0.42	1.08	4.41	0	14.9	2.66
CCn1cc(-c2ccnc3[nH]ccc23)c(-c2cccc(NC(=O)Nc3ccc(OCc4ccccc4)cc3)c2)n1	1.54	0.94	1.65	1.58	4.8	1.37	1.3	-0.93	-1.25	0.19	0.13	-0.81	-1.13	-0.44	-0.98	1.1	3.35	-4.91	-0.71	-0.45
Fc1ccc(-c2cc(-c3c[nH]nc3-c3ccccn3)ccn2)cc1	-2.56	-0.42	0.53	5.71	9.03	5.07	8.42	-0.17	0.76	0.19	-1.45	-0.42	1.85	2.19	4.27	3.49	8.52	7.67	8	0.43
Cc1cccc2c1NC(=O)/C2=N\Nc1ccc(S(N)(=O)=O)cc1	1.34	0.5	-1.79	-1.4	2.98	3.6	2.88	1.4	-0.19	0.28	0.28	-0.05	-2.33	0.84	-0.06	6.76	2.58	7.86	2.38	2.84
CCN1CCC(CC(=O)Nc2n[nH]c3nnc(-c4cccc(F)c4F)cc23)CC1	1.15	0.77	1.59	5.02	5.09	3.86	4.27	0.56	0.7	0.39	1.56	1.76	2.5	1.08	1.15	4.85	5.87	-1.82	1.81	1.12
NS(=O)(=O)c1ccc(N/N=C2\C(=O)Nc3ccc4ncccc4c32)cc1	35.3	-0.19	-1.87	11.2	50	3.72	14.1	1.89	15.9	1.2	9.88	1.09	12.5	1.52	8.94	2.74	31.3	-0.54	31.6	7.16
